The values that follow come from PubChem BioAssay (NCI).

Test systems include HCT-15 colon; HT29 colon; SNB-75 CNS; SNB-19 CNS; SK-MEL-5 melanoma; UACC-62 melanoma; LOX IMVI melanoma; SK-MEL-28 melanoma; PC-3 prostate; U251 CNS.
What all share (test): NCI-60 one-dose screen, 48 h (100 = growth as untreated, 0 = no growth, -100 = all killed)
Details in all cases: 10 µM

Compounds without any hit were thinned out: in the full panel of roughly 83,000, 20% have a hit.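 Assay: single dose, 48 h. Readout: percent growth (0 = no net growth; negative = cell death). Active: <10.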 Values without a mark were called inactive. Active and inactive are the calls of the source.

In the case of `O=C1/C=C/[C@@H](O)[C@@H]2C[C@@H](O)C[C@H]2/C=C/CCC[C@H](C(F)(F)F)O1`, the growth with HCT-15 colon was 6.45% (active); in the experiment on HT29 colon, -28.3% (active); in the experiment on SNB-75 CNS, 39.1%; in the experiment on SNB-19 CNS, 65.6%; with SK-MEL-5 melanoma, -98.3% (active); in the experiment with UACC-62 melanoma, -3.9% (active). For the same molecule, the growth in the experiment with LOX IMVI melanoma is -90.6% (active); in the experiment with SK-MEL-28 melanoma, -8.65% (active).
For the molecule `C/C(=C/CCC(C)[C@@H]1CC[C@]2(C)C3=C(CC[C@@]12C)[C@@]1(C)CCC(=O)C(C)(C)[C@@H]1CC3)C(=O)O` (some centres undefined), the growth with HCT-15 colon is -66.6% (active); in the experiment on HT29 colon, -65.8% (active); in the experiment on SNB-75 CNS it was -68.1% (active); with SNB-19 CNS, -78.1% (active); in the experiment with SK-MEL-5 melanoma it was -98.2% (active); with UACC-62 melanoma, -92.4% (active). The growth in the experiment with LOX IMVI melanoma was -53.9% (active); in the experiment with SK-MEL-28 melanoma it was -83.9% (active).
As for `COc1ccc(/C=C2\CCCC3=C2N=C2SC(C)=CN2C3c2ccc(OC)cc2)cc1` (centres undefined), the growth in the experiment with HCT-15 colon is 102%; in the experiment on HT29 colon it was 104%; in the experiment with SNB-75 CNS, 97.7%; with SNB-19 CNS it was 100%; with PC-3 prostate it was 99.9%; with SK-MEL-5 melanoma, 92.3%. In addition, the values for the growth with LOX IMVI melanoma and in the experiment on SK-MEL-28 melanoma were 91.5% and 96.2%, respectively.
For `O=C1/C=C/[C@@H](O)[C@@H]2C[C@@H](O)C[C@H]2/C=C/CCC[C@@H](C(F)(F)F)O1`, the growth with HCT-15 colon is 100%; with HT29 colon, 39.9%; in the experiment with SNB-75 CNS it was 60.7%; with SNB-19 CNS, 97.1%; with PC-3 prostate, 92.9%; with SK-MEL-5 melanoma, 60.5%. Also, the values for the growth with LOX IMVI melanoma and with SK-MEL-28 melanoma were 71.3% and 61.8%, respectively.
Turning to `C[C@]12CC[C@@H]3c4ccc(OS(=O)(=O)O)cc4CC[C@H]3[C@@H]1CC[C@@H]2NS(=O)(=O)c1ccc(-c2ccccc2)cc1`, the growth is 52.6% in the experiment on HCT-15 colon; 50% in the experiment with HT29 colon; 75.6% in the experiment on SNB-75 CNS; 89.6% with SNB-19 CNS; 41% in the experiment on PC-3 prostate; 67.4% in the experiment with SK-MEL-5 melanoma. The growth with UACC-62 melanoma was 79.1%; in the experiment on SK-MEL-28 melanoma it was 95.8%.
Regarding `COc1ccc(/C(C#N)=C/c2ccccc2OC)cc1`, the growth in the experiment with HCT-15 colon is 23.8%; in the experiment on HT29 colon, 6.29% (active); with SNB-75 CNS, 28.4%; in the experiment on SNB-19 CNS, 51.9%; in the experiment with PC-3 prostate, 55.6%; in the experiment on SK-MEL-5 melanoma, 9.12% (active). The growth in the experiment with UACC-62 melanoma was 41.6%; in the experiment with LOX IMVI melanoma, 37.2%; in the experiment with SK-MEL-28 melanoma it was 51.8%.
As for `COc1ccc(C(=O)N/N=C/c2cc(C(F)(F)F)ccc2Cl)cc1`, the growth in the experiment with HCT-15 colon is 73.2%; in the experiment with HT29 colon, 99.7%; with SNB-75 CNS, 101%; in the experiment on U251 CNS, 109%; in the experiment on PC-3 prostate, 90.9%; in the experiment with SK-MEL-5 melanoma it was 85.5%. The growth in the experiment with UACC-62 melanoma is 76.9%; in the experiment on LOX IMVI melanoma it was 92.4%; in the experiment with SK-MEL-28 melanoma, 96.5%.
Turning to `O=C(CCCSc1nc(-c2ccc(Cl)cc2)cc(-c2ccc(Cl)cc2)n1)NO`, the growth with HCT-15 colon was 17.6%; with HT29 colon, 23.2%; in the experiment on SNB-75 CNS, 13.7%; with U251 CNS, 17.2%; in the experiment with PC-3 prostate it was 21%; in the experiment on SK-MEL-5 melanoma, -31.7% (active). Further, the growth in the experiment with UACC-62 melanoma is -10.7% (active); in the experiment on LOX IMVI melanoma, -2.15% (active); in the experiment with SK-MEL-28 melanoma, 25%.
In the case of `CN(C)c1ncnc2c1nnn2C1OC(CO)C(O)C1O` (centres undefined), the growth with HCT-15 colon is 7.45% (active); in the experiment with HT29 colon, 0.427% (active); in the experiment with SNB-75 CNS, 28.3%; with SNB-19 CNS it was 33.9%; in the experiment with PC-3 prostate, 21.7%; in the experiment on SK-MEL-5 melanoma, -12.6% (active). The results for the growth with UACC-62 melanoma, with LOX IMVI melanoma and in the experiment with SK-MEL-28 melanoma were -32.9% (active), 9.03% (active) and 12.6%, respectively.
For the molecule `CC(C)(C)c1ccc(S(=O)(=O)N[C@H]2CC[C@H]3[C@@H]4CCc5cc(O)ccc5[C@H]4CC[C@]23C)cc1`, the growth was 34.7% with HCT-15 colon; 10.2% in the experiment with HT29 colon; 55.4% in the experiment with SNB-75 CNS; 80.6% with SNB-19 CNS; 30.6% with PC-3 prostate; 40.4% with SK-MEL-5 melanoma. Further, the growth was 61.2% in the experiment on UACC-62 melanoma and 79.1% with SK-MEL-28 melanoma.
As for `COc1ccc(-c2nn(-c3cccc(Cl)c3)cc2-c2c(C#N)c(=O)n3[nH]c(-c4ccccc4)nc3c2C#N)cc1`, the growth in the experiment with HCT-15 colon was 93.4%; with HT29 colon, 96.9%; in the experiment with SNB-75 CNS it was 80.3%; in the experiment on SNB-19 CNS, 90.9%; in the experiment with PC-3 prostate, 101%; in the experiment on SK-MEL-5 melanoma it was 96.4%. Also, the growth in the experiment with UACC-62 melanoma was 99.3%; in the experiment on LOX IMVI melanoma, 87.6%; in the experiment with SK-MEL-28 melanoma, 115%.
Take `COc1ccc(-c2nn(-c3cccc(Cl)c3)cc2-c2c(C#N)c(=O)n3[nH]c(-c4ccc(C)cc4)nc3c2C#N)cc1`: the growth in the experiment with HCT-15 colon was 65.2%; in the experiment on HT29 colon, 5.33% (active); with SNB-75 CNS it was 36.4%; in the experiment on SNB-19 CNS, 64.2%; in the experiment on PC-3 prostate it was 68.6%; with SK-MEL-5 melanoma, 68.6%. For the same molecule, the growth is 57.1% with UACC-62 melanoma, 39.7% with LOX IMVI melanoma and 92.3% with SK-MEL-28 melanoma.
In the case of `Brc1ccc2c(c1)-c1ccccc1C1=NCCN12`, the growth in the experiment with HCT-15 colon was 1.51% (active); in the experiment with HT29 colon, -14.9% (active); with SNB-75 CNS, 8.5% (active); in the experiment with U251 CNS, -10.7% (active); in the experiment with PC-3 prostate, 2.13% (active); in the experiment on SK-MEL-5 melanoma, -77.2% (active). For the same molecule, the growth is -13.4% (active) in the experiment on UACC-62 melanoma, -69.4% (active) in the experiment on LOX IMVI melanoma and 0.722% (active) in the experiment on SK-MEL-28 melanoma.
Turning to `COc1ccccc1/C=N\N/C(N)=N\N=C\c1ccccc1OC`, the growth is 1.27% (active) with HCT-15 colon; -1.01% (active) in the experiment on HT29 colon; 21.5% in the experiment with SNB-75 CNS; 5.71% (active) in the experiment with U251 CNS; 29.3% in the experiment on PC-3 prostate; -30% (active) with SK-MEL-5 melanoma. The growth with UACC-62 melanoma is 19.7%; with LOX IMVI melanoma it was 5.74% (active); with SK-MEL-28 melanoma it was 56.9%.
With `Cc1c(O)c(=O)ccn1C1CCC(CC2CCC(n3ccc(=O)c(O)c3C)CC2)CC1` (centres undefined), the growth with HCT-15 colon is 18.9%; in the experiment on HT29 colon it was 33.8%; in the experiment with SNB-75 CNS it was 21.1%; in the experiment with U251 CNS, 30.2%; in the experiment with PC-3 prostate it was 41.7%; with SK-MEL-5 melanoma, 29.2%. Also, the growth is 14.6% in the experiment with UACC-62 melanoma, 25% in the experiment with LOX IMVI melanoma and 49.4% in the experiment with SK-MEL-28 melanoma.
